# Shown are actives, neighbours in structure and some others; about 2.3% of the full set was active somewhere.
# p53ts 32C tox: kills p53ts cells at the permissive temperature; H1299-p53A138V at 32C, ATP luminescence viability, 24 h; Potency, µM (doses to about 46.1 µM), inactives show top-dose activity change, negative = cytotoxicity, usual class: cytotoxic; actives 0.93% (n = 130,000);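 note: 0% = DMSO and -100% = full killing by reference compound; nearly all actives have a fitted effect of over 55% in size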
#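 ATP-content luminescence (ATPlite) read-out after 24 h compound exposure at 32C in H1299-p53A138V cells (600/well). Tested up to 46 uM. Normalized to DMSO (0%) and 100 uM tamoxifen (100% killing); Hill-fit AC50.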
# p53ts 39C kill: p53ts cell cytotoxicity, nonpermissive temperature | Potency, µM (top dose mostly 46.1 µM), inactives show top-dose activity change, negative = cell killing, actives largely listed as cytotoxic | actives 1.5% (n = 130,000) | AID 902 | H1299-p53A138V viability at 39C, ATP luminescence, 24 h; note: % is set by controls: 0 for no effect and ±100 for the full control effect; nearly all actives have a fitted effect of over 55% in size
# IkB signaling: IkB pathway inhibition in ABC-DLBCL cells; actives 0.04% (n = 110,000); Potency, µM (highest dose often 57.1 µM), for inactives: at the top dose IkBa stabilization activation; ABC-DLBCL IkBa-CBG/CBR dual luciferase ratio, 4 h; response scale: scaled: untreated 0%, proteasome inhibitor 100%; active = well fitted curve in the direction sought with a large enough effect in the signal ratio, not every such curve was filed as active; inconclusive = small, poorly fitted or top-dose-only effect, or a change in a side signal; the % refers to the signal ratio;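 note: the direction sought is a rising ratio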
#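 Curves were fitted separately to fusion (green), unfused (red) and ratio luminescence, then classed by r2, magnitude and activity. Cells: OCI-Ly3, 4 h compound plus doxycycline at 37C; 10 uM MG-132 defined full response.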
# ERK AVP inh: vasopressin-driven ERK pathway inhibition; Potency, µM (titrated, usually from 57.5 µM), without a hit: top-dose activity, negative = inhibition, actives largely listed as inhibitors; AID 995; HEK293-V1b, vasopressin-stimulated pERK AlphaScreen; actives 0.99% (n = 72,000); note: % is set by controls: 0 for no effect and ±100 for the full control effect; nearly all actives have a fitted effect of over 55% in size
#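 qHTS, compounds titrated on V1b-expressing HEK293 cells. Preincubation 30 min at 37C, vasopressin 25 nM for 5 min, lysis 10 min, bead incubation 5 hr at room temperature.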
# Imprint erasure: genomic imprint erasure induction; actives 0.02% (n = 110,000); mouse ES Peg3-LacZ reporter, beta-gal luminescence, 40 h; Potency, µM (series often up to 60.7 µM), for the others: at the top dose activity change, positive = activation, usual class: activators
#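 Readout: BetaGlo luminescence (5 min, room temp) for LacZ from the normally silent maternal Peg3 allele in female Peg3LacZ-Neo ES cells. Cells 300/well, 40 h, 37C, 5% CO2. Data normalized per plate to negative controls.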
# Numbers without * were called inactive; ? = inconclusive; . = not tested or not shown; [ ] = remark or other dose. Unless noted, calls come from the whole dose curve; as a rule, active = well fitted curve in the direction sought with a large enough effect; inconclusive = small, poorly fitted or top-dose-only effect, or another doubt; inactive = no such curve, though single readings can be large; an effect the other way counts as inactive or inconclusive. Potency is the fitted concentration of half-maximal effect.
SMILES,p53ts 32C tox,p53ts 39C kill,IkB signaling,ERK AVP inh,Imprint erasure
CC(C)c1ccc(NC(=O)c2csnn2)cc1,12.6µM*,15.8µM*,-2.0%,-23.0%,-51.5%
Cc1oc2ccc(O)c(CN3CCCC3)c2c1C(=O)Nc1ccccc1,14.3%,-7.3%,-2.5%,.,-6.6%[10.9 µM]
Oc1ccc2ccccc2c1/C=C\c1ccc2c(Br)cc(Br)c(O)c2n1,-5.3%[9.22 µM],?,9.3%[11.4 µM],9.7%[11.5 µM],-18.5%[10.9 µM]
COc1ccc(/C=C/N(CCc2ccc(OC)c(OC)c2)C(=O)c2ccccn2)cc1,-7.8%[9.22 µM],-3.4%[9.22 µM],.,20.0%[11.5 µM],.
COc1ccccc1-c1nc(-c2ccccn2)no1,3.98µM*,5.01µM*,?,-0.2%,-93.6%
C/C=C/c1ccc(OCCCCN2C(=O)NC(C)(C)C2=O)c(OC)c1,-26.7%,-9.1%,-3.9%,20µM*,2.3%
c1ccc(N2CCN(c3nc4cc5c(cc4s3)OCO5)CC2)cc1,-5.5%,-3.5%,-2.6%,1.6%,5.4%
Cc1nc2ccccc2n1CCc1nc2c3ccccc3nc(SCC(=O)Nc3ccc(C(C)C)cc3)n2n1,?,10µM*,-4.2%,.,-15.3%[10.9 µM]
COc1cc(C(=O)Oc2c(CN3CCOCC3)cc(Cl)c3cccnc23)cc(OC)c1OC,?,12.6µM*,?,?,-35.4%
c1ccc(Nc2nc(-c3ccoc3)nc3ccccc23)cc1,11.8%,-0.2%,0.4%[11.4 µM],-27.8%,3.98µM*
COC(=O)c1cc(-c2cccc(OC)c2)on1,-9.3%,-14.9%,0.7%,-15.3%,-32.7%
CCCCCCNC(=O)C(C(=O)OCC)C1CCCCC1 (stereo not drawn),1.6%,8.1%,-1.6%,9.9%,-14.6%
O=C(Nc1ccc2oc(-c3cccc(Cl)c3Cl)nc2c1)c1cccc(Br)c1,?,10µM*,-0.4%,.,-8.4%[10.9 µM]
CCCCN(C)CC(O)Cn1cc(/C=C/C(=O)c2ccc(C)cc2)c2ccccc21 (stereo not drawn),?,15.8µM*,?,.,-10.8%[10.9 µM]
COc1cccc(-c2cc(C(=O)N3CCCCCC3)no2)c1,12.6µM*,10µM*,?,5.4%,-65.2%
O=S(=O)(O)c1ccc(NN(c2c(O)ccc3ccccc23)S(=O)(=O)O)cc1,7.4%[9.22 µM],-2.0%[9.22 µM],-1.2%[11.4 µM],-17.0%[11.5 µM],-88.9%[10.9 µM]
O=C(Nc1cccc(Br)c1)c1cc(-c2ccc3c(c2)OCCO3)on1,?,?,?,.,-41.7%[10.9 µM]
O=C(c1oc2ccccc2c1CSCc1ccccc1)N1CCN(c2ncccn2)CC1,-20.6%,1.5%,?,5.01µM*,-17.4%
Oc1ccc(Cc2cc(Cl)cc(Cl)c2O)cc1Cl,6.5%[9.22 µM],13.3%[9.22 µM],1.6%[11.4 µM],12.1%[11.5 µM],-13.0%[10.9 µM]
CCN(CC)CCNC(=O)c1ccc(Cc2nc3ccccc3[nH]2)cc1,-6.6%,-2.9%,.,.,.
Cn1c(=O)c2c(nc(NC3CCCCC3)n2Cc2ccccc2)n(C)c1=O,5.01µM*,26.1%,?,.,-18.9%
O=C(SCc1cccc2ccccc12)c1ccc(Cl)cc1,-2.5%[9.22 µM],0.7%[9.22 µM],0.0%[11.4 µM],15.2%[11.5 µM],-12.6%[10.9 µM]
COc1ccc(CCN2CCC(CNC(=O)c3cnn(-c4cccc(Cl)c4)c3C3CCN(C(=O)OC(C)(C)C)CC3)CC2)cc1,?,?,?,.,-3.3%[10.9 µM]
Cc1ccc2nc(/C(C#N)=C/c3ccc(-c4cccc(Cl)c4)o3)[nH]c2c1,?,3.98µM*,?,.,-6.9%[10.9 µM]
COc1cc(Cl)c(C)cc1NC(=O)Cn1ncc2c1-c1cc(C)ccc1OC2,-2.8%,12.6µM*,-3.8%,.,-9.2%[10.9 µM]
SMILES,p53ts 32C tox,p53ts 39C kill,IkB signaling,ERK AVP inh,Imprint erasure
Cc1ccc2nc(NC(=O)C3CCN(S(=O)(=O)c4cccs4)CC3)sc2c1,-5.7%,-13.6%,-1.1%,25.1µM*,-15.3%
COc1cccc(-c2cc(C(=O)N3CCN(c4ccc(F)cc4)CC3)no2)c1,-3.1%,7.7%,7.4%,.,-18.2%[10.9 µM]
Cc1ccccc1CCNC(=O)c1ccc2c(c1)nc1n2CCCCC1,1.58µM*,1µM*,?,.,-4.4%[10.9 µM]
CCc1nnc(NC(=O)CSc2nc3c(cc2C#N)CCCC3)s1,0.794µM*,1.58µM*,-0.4%,-7.0%,16.5%
Cc1ccc(CNC(=O)c2cc3c(s2)-c2c(C)cccc2OC3)cc1,-7.5%,?,?,.,22.1%[10.9 µM]
CCc1nc(N)c(C#N)c(-c2ccc(OC)c(OC)c2)c1C,4.6%,-15.9%,-1.0%,-8.7%,-6.0%
CCC1(O)CC2CN(CCc3c([nH]c4ccccc34)[C@@](C(=O)OC)(c3cc4c(cc3OC)N(C=O)C3[C@]45CCN4CC=C[C@@](CC)([C@@H](OC(C)=O)[C@]3(O)C(=O)OC)[C@H]45)C2)C1 (stereo partly drawn),.,.,.,.,-22.0%
O=S(=O)(NCc1ccccn1)c1cccc2cccnc12,10.2%,21.2%,0.6%,.,6.4%
O=C(Nc1nnc(-c2ccccc2Cl)o1)c1ccco1,12.6µM*,10µM*,?,3.6%,-28.6%
Cc1occc1-c1nnc(SCC(=O)c2cc3ccccc3oc2=O)o1,0.1%,0.4%,?,15.8µM*,-2.3%
O=C(Nc1ccc(-c2cn3ccsc3n2)cc1)c1ccc(F)c(S(=O)(=O)N2CCOCC2)c1,-2.7%,-18.2%,?,12.6µM*,-25.0%
CCc1ccc(-n2c(SCc3ccccc3C)nc3[nH]ncc3c2=O)cc1,?,25.1µM*,?,.,-12.2%[10.9 µM]
Cc1ccc(C2=C(Cl)C(=O)C(c3ccc(C)cc3)=C(Cl)C2=O)cc1,6.4%[9.22 µM],12.9%[9.22 µM],1.0%[11.4 µM],9.8%[11.5 µM],-5.2%[10.9 µM]
COc1cc(OC)c(NS(=O)(=O)c2ccc3oc(=O)c4ncn(C)c4c3c2)cc1Cl,3.5%,13.8%,1.4%,.,?
CCC(O)OC(O)CC (stereo not drawn),-4.3%[1.84 µM],7.2%,-0.2%,-14.6%,-0.2%
CCC(Sc1nnc2c(n1)[nH]c1ccccc12)C(=O)Nc1nnc(C(C)C)s1 (stereo not drawn),?,10µM*,8.4%,.,23.4%[10.9 µM]
COc1ccc(OC)c2sc(N3CCN(C(=O)C4CC4)CC3)nc12,?,?,-2.0%,.,-10.6%[10.9 µM]
CCCC(=O)c1ccc(N2CCN(C(=O)c3ccccc3Br)CC2)c(F)c1,-6.0%,1.5%,?,25.1µM*,-17.0%
C=C(C)Cn1c(SCC)nc2ccccc2c1=O,-2.9%,-3.3%,-0.6%,9.4%,2.1%
Cc1nn(CCCC(=O)NCCc2ccc(Cl)cc2)c(=O)c2c1sc1ccccc12,?,20µM*,2.5%,.,-23.0%[10.9 µM]
CC1(C)CC[C@]2(C(=O)O)CC[C@]3(C)C(=CC[C@@H]4[C@@]5(C)CC[C@H](O)C(C)(C)[C@@H]5CC[C@@]43C)[C@@H]2C1,.,.,-0.8%[11.4 µM],.,.

# Bioassay records as filed in PubChem BioAssay.
